Screening data as filed in PubChem BioAssay.
Sampled rows, rich in hits. Any-hit rate of the full collection: about 3.5%.
TEAD-YAP block: TEAD-YAP interaction inhibition | 640,000 tested, 1.4% active | AID 1259422 | HEK-TIYL cells, TEAD-Gal4/YAP UAS-luciferase luminescence | inhibition, % at 9.12 µM; in the data active = inhibition above about 32%;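 also: 0% = median of test compound wells and 100% = reference inhibitor wells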
GPR151 activ: human GPR151 activation; PathHunter beta-arrestin GPR151 cells, luminescence; 650,000 tested, 1% active; activation, % at 11.2 µM; AID 1508602; in the data active = activation above about 4.9%;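 also: 0% = median of compound wells and 100% = cells with positive control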
Target sequence (Q8TDV0 whole entry, looked up): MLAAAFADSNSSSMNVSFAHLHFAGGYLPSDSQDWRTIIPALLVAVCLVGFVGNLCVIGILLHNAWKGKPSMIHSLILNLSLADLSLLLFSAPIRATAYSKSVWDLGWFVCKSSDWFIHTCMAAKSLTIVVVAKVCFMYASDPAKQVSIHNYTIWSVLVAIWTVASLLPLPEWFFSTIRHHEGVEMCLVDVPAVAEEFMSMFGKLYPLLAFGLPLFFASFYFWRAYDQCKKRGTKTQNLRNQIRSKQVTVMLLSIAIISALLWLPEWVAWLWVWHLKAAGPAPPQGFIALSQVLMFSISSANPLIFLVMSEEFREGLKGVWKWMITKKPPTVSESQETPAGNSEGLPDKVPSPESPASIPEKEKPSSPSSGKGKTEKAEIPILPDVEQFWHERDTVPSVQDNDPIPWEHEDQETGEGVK
MITF primary: inhibitors of human MITF | O75030 | AlphaScreen MITF homodimerization, bead proximity signal | inhibition, % at 2.6 µM | 650,000 tested, 0.91% active | AID 1259374; in the data active = inhibition above about 50%;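 also: 0% = vehicle wells with protein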
FBW7 act: activators of human E3 ligase FBW7. AlphaScreen FBW7–phospho-cyclin E peptide binding, activator screen. normalized activity (activation), % at 26.1 µM. 650,000 tested, 0.13% active; in the data active = normalized activity above about 1.9%;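 also: purified mutant Fbw7 with reduced substrate affinity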
* hit, by the source's call.

SMILES | TEAD-YAP block | GPR151 activ | MITF primary | FBW7 act
Clc1ccc(-c2cn3c4ccccc4nc3n2CCCNC2CCCCC2)cc1 | -12.6 | 2.7 | -17.1 | 3.1*
CCSc1nc2ccccc2c(=O)n1CC1CCCCC1 | -0.1 | -1.8 | -6.6 | -0.1
COC(=O)c1c(C)oc2c1cc(NS(=O)(=O)c1ccc(Br)cc1)c1ccccc12 | 4.5 | 0.4 | 5.9 | -0.1
O=C(c1cc(-c2ccc3c(c2)OCO3)on1)N1CCCC1 | 41.1* | -2.1 | -14.2 | -0.1
CC(=O)N(C1=C(Nc2ccccc2)C(=O)c2ccccc2C1=O)c1ccccc1 | 8.6 | -2.3 | 20.8 | -0.4
CCOC(=O)N1CCN(C(=O)Cn2cnc3ccccc32)CC1 | 7.2 | 0.8 | -0.2 | -0.1
CC[n+]1c(/C=C/c2ccc(N(C)C)cc2)sc2cc(C)ccc21 | 88.5* | -1.0 | 23.3 | -0.3
Cn1ncc2c(NC3CCCCCC3)ncnc21 | -15.6 | 0.1 | 8.6 | 0.8
CCN(CC)c1ccc(Nc2nc(-c3c(C)nc4ccccn34)cs2)cc1 | 12.3 | 3.3 | 22.1 | -0.7
CC12CCC(C(=O)Nc3ccc(Cl)c(Cl)c3)(CC1=O)C2(C)C (stereo not given) | 8.5 | 1.6 | 1.7 | 0.1
CCOC(=O)CSC1=C(C#N)C(c2ccccc2F)CC(=O)N1 (stereo not given) | 48.1* | 1.4 | 14.5 | 0.1
Cc1ccc(NC(=O)Nc2nnc(COc3ccc(Br)cc3)s2)cc1 | -0.6 | -0.7 | 8.8 | 0.1
CCOC(=O)N/N=C/c1c2ccccc2cc2ccccc12 | 3.6 | 2.3 | -10.1 | -0.1
CCCNC(=O)Cn1cnc2sc(C(=O)NCc3ccccc3OC)c(C)c2c1=O | 7.2 | -1.1 | 0.7 | 0.0
CC1(C)CC(=O)c2cnc3c(-c4ccc(Cl)cc4)cnn3c2C1 | 56.7* | -0.3 | 0.1 | 0.2
C=CCn1c(SCC(=O)Nc2ccc(F)cc2F)nnc1-c1ccccc1O | 48.4* | 0.0 | -6.7 | 0.0
COc1cccc2sc(N3CCOCC3)nc12 | -32.9 | 0.0 | 15.7 | 2.0*
Cc1cc(C)c(OCC(=O)N/N=C/c2ccccc2O)c(C)c1 | -4.5 | 1.2 | -0.2 | -0.2
O=C(CCCl)Nc1nc2c(s1)CCc1ccccc1-2 | 34.6* | 1.4 | 11.5 | 0.5
COC(=O)c1ccc(NC(=O)N(C)c2ccccc2)cc1 | -1.9 | -0.3 | 7.2 | 0.2
CCOC(=O)CSC1=C(C#N)C(c2ccc(C)s2)CC(=O)N1 (stereo not given) | 53.9* | -1.4 | 19.6 | 0.0
O=C1CCCN1CCCNc1nc(N2CCOCC2)nc2c1ncn2-c1ccsc1 | 57.0* | -0.3 | -1.1 | -0.4
Cc1ccc(-c2cc(C(=O)Nc3ccccc3Cl)c3ccccc3n2)cc1 | 1.8 | -0.3 | 14.7 | 0.2
CCCNc1ccc2ncc(-c3cccc(CO)c3)n2n1 | 25.8 | -0.3 | 4.1 | -0.2
CCOC(=O)N1CCc2c(sc(NC(=O)c3cc(Cl)sc3Cl)c2C#N)C1 | 32.4* | -0.8 | -6.0 | -0.1
SMILES | TEAD-YAP block | GPR151 activ | MITF primary | FBW7 act
N/C(=N\OC(=O)c1ccccc1I)c1ccccn1 | -26.8 | -5.4 | -14.0 | 0.0
CC(C)CN1CCN(Cc2cccc3nccnc23)CC1CCO (stereo not given) | -4.5 | 0.0 | -1.4 | 0.0
O=[N+]([O-])c1ccc(CSc2nnc(C3COc4ccccc4O3)n2-c2ccccc2)cc1 (stereo not given) | -17.1 | -0.4 | 2.2 | 0.0
COc1ccc(/C=N/Nc2cc(-n3cc(C)cn3)ncn2)c(OC)c1 | -2.8 | -0.8 | -6.3 | 0.2
CCC(C)NC(=O)c1cn(C2CCCCC2)c(=O)c2c1c1ccccc1n2C (stereo not given) | 4.4 | 1.2 | 13.7 | 2.3*
COC(=O)Nc1nc2ccc(C(=O)c3cccs3)cc2[nH]1 | 56.2* | -0.9 | 7.3 | 0.0
Cc1ccc2sc(-c3ccc(NC(=O)C(C)(C)C)cc3)nc2c1 | 36.9* | 0.1 | -4.7 | 0.0
CC1CCN(C(=O)Cn2c(SCC(=O)N3CCc4ccccc43)nc3ccccc32)CC1 | 2.2 | 1.7 | 5.3 | -0.1
COc1cc(C(=O)OCC(=O)NC(C)C)c([N+](=O)[O-])cc1OC | 5.8 | -1.6 | 9.3 | 0.3
COc1ccc(OCCOCCOc2ccccc2C=O)cc1 | 45.5* | -1.2 | -7.1 | 0.4
Cc1ccc(C(=O)N/N=C/c2ccc([N+](=O)[O-])c(O)c2)cn1 | 2.5 | -2.3 | 10.8 | 0.0
O=C1C=C(Nc2ccc(Cl)cc2Cl)CC(c2ccco2)C1 (stereo not given) | 39.2* | -0.5 | 39.2 | 0.5
O=C(Nc1ccc2oc(-c3ccc(-c4ccccc4)cc3)nc2c1)c1ccco1 | -3.0 | -0.9 | 2.7 | 2.5*
CCOc1ccc(C(=O)Nc2cccc(NC(=O)c3cccc(Br)c3)c2)cc1 | -38.3 | 0.2 | -1.1 | 0.0
CCN(Cc1ccccc1)S(=O)(=O)c1cc(C(=O)Nc2ccc(C)c(F)c2)ccc1F | 57.1* | 2.5 | -6.2 | 0.1
COc1ccc(C(=O)/C=C\Nc2cccc(C(=O)O)c2)cc1 | 40.7* | -6.4 | 1.1 | 0.1
COc1ccc(O)c(/C=N\NC(=O)c2n[nH]c([N+](=O)[O-])n2)c1 | 4.2 | -1.4 | 52.6* | -0.9
OCCN1CCN(C(c2ccccn2)c2ccc3cccnc3c2O)CC1 (stereo not given) | 10.2 | 0.2 | 93.3* | -0.5
COc1ccc(OC/C(O)=C(\C#N)c2nc3ccccc3[nH]2)cc1 | -0.3 | 0.5 | 7.4 | -0.6
Cc1nc(N)sc1-c1csc(Nc2cccc(C(F)(F)F)c2)n1 | -7.9 | 0.5 | 51.7* | -0.2
COc1ccc(-c2cn3c(C(=O)N4CCN(c5ccccc5OC)CC4)csc3n2)cc1 | -7.8 | -0.4 | 2.5 | -0.1
Cc1ccc2c(c1C)N[C@@H](c1ccc(C(=O)O)cc1)[C@H]1CC=C[C@@H]21 | 12.0 | -0.6 | 71.2* | -0.6
COc1cccc(/C=N\Nc2ncccc2[N+](=O)[O-])c1O | 64.4* | -3.6 | 3.8 | -1.1
Cc1cc(N2CCCCC2)nc(NCCNC(=O)Nc2ccc(F)cc2F)n1 | 36.6* | -2.4 | -0.3 | -0.2
CC(=O)Nc1ccc(Sc2nc3ccccc3s2)c(Cl)c1 | -2.2 | -0.6 | -7.8 | 0.0
SMILES | TEAD-YAP block | GPR151 activ | MITF primary | FBW7 act
CSc1ccc(CN2CCN(S(=O)(=O)c3ccc(F)cc3)CC2)cc1 | 4.7 | -1.7 | 44.9 | 0.7
O=C(CCc1nnc(-c2ccccc2)o1)NCc1nc2ccccc2s1 | -4.5 | -0.7 | -1.5 | 0.0
Cc1cc(C)c2nc3sc(C(=O)N4CCOCC4)c(N)c3cc2c1 | 36.0* | -0.6 | 16.1 | 0.0
CCc1nnc(NC(=O)CSc2[nH]c(=O)ncc2C)s1 | -1.5 | -0.7 | 6.8 | -0.8
COC(=O)CCCNc1ncnc2scc(-c3ccccc3)c12 | 34.6* | -0.9 | -2.4 | -0.1
COc1ccc(C2CC(=O)C3=C(C2)NC(C)=C(C(=O)OC(C)C)C3c2cccc([N+](=O)[O-])c2)cc1OC (stereo not given) | 38.5* | -0.7 | -10.1 | 0.0
CCOC(=O)c1c(NC(=O)c2ccc(Cl)s2)sc2c1CCN(C(C)C)C2 | -8.1 | 0.3 | 8.7 | 2.2*
COc1ccccc1NC(=S)Nc1ccc(N2CCOCC2)cc1 | 33.4* | -2.2 | 17.9 | -0.1
COc1cc([N+](=O)[O-])cc2sc(NC(=O)C34CC5CC(CC(C5)C3)C4)nc12 | 13.4 | -0.3 | 9.5 | -0.1
